From PubChem BioAssay
Activity calls are given as the source filed them. The rule behind the calls is not given here.

molecular target: Protein kinase 7 (PK7), Plasmodium falciparum 3D7 (PF3D7_0213400) (UniProt Q7YTF7); test: inhibition of Plasmodium PK7 catalytic activity – biochemical, TCAMS antimalarial set, Kinase-Glo luminescence (AID 1159587); settings: recombinant PfPK7, Kinase-Glo ATP depletion luminescence
Sequence (Q7YTF7 1-343): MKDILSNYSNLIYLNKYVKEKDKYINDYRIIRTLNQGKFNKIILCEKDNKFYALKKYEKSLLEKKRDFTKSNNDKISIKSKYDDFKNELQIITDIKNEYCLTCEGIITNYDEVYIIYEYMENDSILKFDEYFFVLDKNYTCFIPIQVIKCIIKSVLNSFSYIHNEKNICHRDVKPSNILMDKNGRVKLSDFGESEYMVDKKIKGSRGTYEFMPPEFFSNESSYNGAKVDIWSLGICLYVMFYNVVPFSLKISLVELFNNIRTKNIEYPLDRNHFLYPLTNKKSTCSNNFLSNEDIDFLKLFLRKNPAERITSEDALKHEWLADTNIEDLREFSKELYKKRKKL

outcome, inactive:
O=C(Nc1ccccc1)Nc1cccc(-c2nn3c(OCCN4CCCC4)cccc3c2-c2ccncc2)c1, N#Cc1ccc(C(=O)Nc2cc(-c3cccc(O)c3)cc3[nH]ncc23)cc1, O=C(NCCCCN1CCC(c2ccc3c(c2OCCCO)CCCC3)CC1)c1ccc(-c2ccc(C(F)(F)F)cc2)c(CO)c1, Cc1nc(Nc2ccc(F)cc2)nc(N2CCc3ccccc3[C@@H]2C)c1C, Cc1ccccc1Oc1ccc(Nc2ccnc(Nc3cccc(C(N)=O)c3)n2)cc1C(F)(F)F, Fc1ccccc1C=NNc1ccnc2cc(Cl)ccc12, O=c1c2cccnc2sn1-c1ccccc1, COc1ccc(CN2CCN(CC(=O)Nc3cc(Cl)ccc3-n3cncn3)CC2)cc1F, Clc1ccc(C=NNc2ccnc3cc(Cl)ccc23)cc1, O=C(CN1C(=O)CC1S(=O)(=O)Cc1ccco1)NCCCCCCc1ccc(F)cc1 (stereo not given), NS(=O)(=O)c1cccc(N=Cc2c(O)[nH]c3ccc(S(=O)(=O)Cc4c(Cl)cccc4Cl)cc23)c1, Cn1cccc1C(=O)Nc1cccc(-c2nn3ccccc3c2-c2ccnc(Nc3ccc4c(c3)OCCO4)n2)c1, Cc1nc2ccccc2n1C1C[C@H]2CC[C@@H](C1)N2CCC1(c2ccccc2)CCN(C(=O)Nc2ccc(C(F)(F)F)cc2)CC1 (stereo not given in full), c1ccc2sc(-c3csc(Nc4ccncc4)n3)nc2c1, CCN(CC)CCNC(=O)c1ccc(Nc2ncc([N+](=O)[O-])c(Nc3ccccc3OC)n2)cc1
